# Reference: PubChem BioAssay (NCI)
# About 83,000 compounds went through this panel and 20% of them were active in at least one assay; those are over-represented in the sample as a whole.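 Note: values are percent growth. 100 is the growth of untreated cells, values between 100 and 0 indicate rising inhibition; between -100 and 0 indicates cell death.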 A number with no mark means an inactive call. Calls of active or inactive are those of the source. Rule for the calls: active = growth percent below 10; inactive = the rest.
# Test system: NCI-H522 lung
# Test: NCI-60 one-dose screen, 48 h (100 = growth as untreated, 0 = no growth, -100 = all killed)
# Settings: 10 µM unless noted
row,SMILES,growth
1,CCOC(=O)c1cc(C(=O)c2ccc(O)c(O)c2)n2ccc(-c3ccn4c(C(=O)c5ccc(O)c(O)c5)cc(C(=O)OCC)c4c3)cc12,82.7%
2,CC1C(/C=N/Nc2ccccc2)C(C#N)(C#N)C1(C#N)C#N (centres undefined),53.9%
3,O=C(/C=C/c1ccc(C(F)(F)F)cc1)Nc1ccc(C=C2c3ccccc3C(=O)c3ccccc32)cc1,20.8%
4,CC/C=C\C[C@H](O)C/C=C1/C(=O)C=C[C@@]1(C)C/C=C\CCCC(=O)OC,81.2%
5,COc1cc(-c2nn(-c3ccc(C(=O)O)cc3)cc2C(=O)O)ccc1O,12%
6,COc1ccc(O)c(N=Nc2nccs2)c1,88.2%
7,NCCNc1nc(Nc2ccc(-c3nc4ccccc4[nH]3)cc2)c2cn[nH]c2n1,16.6%
8,COc1cc(-c2nn(-c3ccc(Br)cc3)cc2C(=O)O)ccc1O,67.7%
9,OCCN1CCN(c2nc(Nc3ccc(-c4nc5ccccc5[nH]4)cc3)c3cn[nH]c3n2)CC1,-85.6% (active)
10,O=c1oc2c(C(F)(F)F)cccc2cc1-c1csc(Nc2ccc(OCCF)cc2)n1,-42.9% (active)
11,N#Cc1nnn(-c2ccc(S(N)(=O)=O)cc2)c1NC(=O)CCl,95%
12,C=C1C(=O)O[C@H]2[C@H]1CC/C(C=Nc1ccc(C(F)(F)F)cc1N)=C\CC[C@@]1(C)O[C@@H]21,-56.6% (active)
13,CSc1ccc(-c2ccccc(=O)c2O)cc1,24.1%
14,Clc1ccc2c(NCCNc3nc(N4CCCCC4)nc4ccccc34)ccnc2c1,-21.8% (active)
